Source: PubChem BioAssay
Only some compounds are listed: those with a hit (about 32% of all), similar ones and a draw of the others.
CYP2C9 act = human CYP2C9 activators, primary screen, biochemical, luminescence; Cytochrome P450 2C9 (Homo sapiens), P11712; recombinant CYP2C9, luciferin-H conversion; active compounds read high; factor 1 = untreated enzyme, 0 = blocked; activation factor at 5 µM; 1.4% of 96,000 active;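 active means activation factor of 2 or more for CYP2C9 at a 5 µM dose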;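 further: 0 = sulfaphenazole-blocked wells and 1 = vehicle-only wells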
Target sequence (P11712 whole entry, looked up): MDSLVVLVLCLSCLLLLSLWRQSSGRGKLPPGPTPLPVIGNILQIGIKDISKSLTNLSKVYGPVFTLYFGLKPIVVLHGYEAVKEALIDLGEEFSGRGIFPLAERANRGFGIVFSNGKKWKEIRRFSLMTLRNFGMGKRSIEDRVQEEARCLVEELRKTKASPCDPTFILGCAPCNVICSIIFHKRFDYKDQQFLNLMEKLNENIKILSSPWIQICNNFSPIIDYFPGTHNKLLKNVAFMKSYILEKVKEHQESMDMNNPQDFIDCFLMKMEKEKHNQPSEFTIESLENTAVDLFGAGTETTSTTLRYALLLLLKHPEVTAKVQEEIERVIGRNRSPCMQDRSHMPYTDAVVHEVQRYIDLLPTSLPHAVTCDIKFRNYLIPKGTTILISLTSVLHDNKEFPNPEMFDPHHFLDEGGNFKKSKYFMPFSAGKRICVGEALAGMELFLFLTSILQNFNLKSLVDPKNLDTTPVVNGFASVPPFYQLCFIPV
PostGolgi ctrl = growth inhibition of yeast control strain, primary screen, counter-screen for post-Golgi transport modulator project; efflux-deficient yeast background strain, growth absorbance A615, 16 h; inhibition, % at 10 µM; 5% of 98,000 active; AID 738, 2007
PostGolgi yeast = phenotypic screen on post-Golgi transport, primary screen | post-Golgi transport phenotypic cell assay | inhibition, % at 10 µM | 0.9% of 98,000 active | AID 739, 2007;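 further: yeast cells grown in 1536-well plates; yeast grown about 18 h at 30C before absorbance read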
CYP2C19 inh = blockers of cytochrome P450 2C19 activity – biochemical, luminescence, ADME assay, primary screen | P33261 | CYP2C19 Supersomes, luciferin-H EGE luminescence, 30 min | inhibition, % at 5 µM | 21% of 96,000 active | AID 778, 2007;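 active means CYP2C19 inhibition above a set limit at 5 µM in the primary screen, cut at about 50% in these data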;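 further: plate controls were negative control wells for no effect and 2.5 mM tranylcypromine positive control for full effect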
CYP2C9 inh = blockers of cytochrome P450 2C9 activity – biochemical, luminescence, ADME assay, primary screen | P11712 | CYP2C9 Supersomes, luciferin-H conversion | inhibition, % at 5 µM | 20% of 96,000 active | AID 777, 2007;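 active means blocking of liver enzyme CYP2C9 beyond about 50% at 5 µM, limit read from the data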
CYP2C19 act = human CYP2C19 activators, primary screen, biochemical, luminescence; 96,000 tested, under 10 active; Cytochrome P450 2C19 (Homo sapiens), P33261; recombinant CYP2C19, luciferin-H EGE luminescence; active compounds read high; 0 = fully inhibited enzyme, 1 = untreated enzyme; AID 1025, 2008; activation factor at 5 µM;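 active means activation factor of at least 2 at 5 µM in the primary screen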;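 further: 0 = wells with 2.5 mM tranylcypromine and 1 = vehicle-only wells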
An asterisk follows results filed as active. Unless noted, no stated cut-off is given here; in the data, active means inhibition above about 30%; inactive means the rest.

Screening CCn1c(=O)n(CCc2ccccc2)c(=O)c2c3c(sc21)CCCC3 returned CYP2C9 act 1.1, PostGolgi ctrl 9.3, PostGolgi yeast -15.9, CYP2C19 inh -2.2, CYP2C9 inh -9.3 and CYP2C19 act 1.
Screening O=C1CCSc2ccc(Cl)cc2N1Cc1ccc(Cl)cc1 returned CYP2C9 act 0.8, PostGolgi ctrl 27.4, PostGolgi yeast 0.6, CYP2C19 inh 19.5, CYP2C9 inh 23.7 and CYP2C19 act 0.8.
For CC1=C2C(CCS2(=O)=O)CC2(C1)C(=O)OC(C)(C)OC2=O (stereo not given) the results were CYP2C9 act 1, PostGolgi ctrl -1.5, PostGolgi yeast -6.8, CYP2C19 inh 81.9*, CYP2C9 inh 2.6 and CYP2C19 act 0.2.
For O=C(c1cc(C2CC2)on1)N1CCOCC1 the results were CYP2C9 act 1.1, PostGolgi ctrl -2.1, PostGolgi yeast 5.3, CYP2C19 inh -3.2, CYP2C9 inh -5.1 and CYP2C19 act 1.
`Cc1ccc(CC(=O)OCCNC(=O)c2cccnc2)cc1` gave CYP2C9 act 0.7, PostGolgi ctrl -5.6, PostGolgi yeast 25.4, CYP2C19 inh 22.2, CYP2C9 inh 29.0 and CYP2C19 act 0.8.
COc1cc(S(=O)(=O)N2CCN(c3ccccc3F)CC2)ccc1Cl was read as CYP2C9 act 0.1, PostGolgi ctrl 47.9*, PostGolgi yeast 0.9, CYP2C19 inh 99.4*, CYP2C9 inh 89.5* and CYP2C19 act 0.
Screening O=C(NCCc1cccs1)C1CC(c2c(Cl)cccc2Cl)=NO1 (stereo not given) returned CYP2C9 act 2.2*, PostGolgi ctrl 14.9, PostGolgi yeast 5.3, CYP2C19 inh 60.5*, CYP2C9 inh -123.9 and CYP2C19 act 0.4.
`COC(=O)c1nn(-c2ccc3c(c2)OCO3)cc1O` gave CYP2C9 act 0.9, PostGolgi ctrl 37.3*, PostGolgi yeast 3.7, CYP2C19 inh 42.2, CYP2C9 inh 7.4 and CYP2C19 act 0.6.
COc1ccc2nc(NC(=O)CSc3nc4ccccc4o3)sc2c1 was read as CYP2C9 act 0.7, PostGolgi ctrl 11.5, PostGolgi yeast 2.0, CYP2C19 inh 61.7*, CYP2C9 inh 33.1 and CYP2C19 act 0.4.
For O=C(Cn1c(S(=O)(=O)Cc2ccccc2)nc2ccccc21)N1CCCCC1 the results were CYP2C9 act 0.8, PostGolgi ctrl 34.9*, PostGolgi yeast -18.3, CYP2C19 inh 0.4, CYP2C9 inh 22.2 and CYP2C19 act 1.
For O=C(O)CCCC(=O)Nc1ccc(Br)cc1 the results were CYP2C9 act 1, PostGolgi ctrl 1.2, PostGolgi yeast -0.2, CYP2C19 inh -8.7, CYP2C9 inh -3.3 and CYP2C19 act 1.1.
For Cc1ccc(NC(=O)Cn2cc3c(n2)CCC(C)C3)cc1 (stereo not given) the results were CYP2C9 act 0.8, PostGolgi ctrl 10.6, PostGolgi yeast -2.4, CYP2C19 inh 16.5, CYP2C9 inh 20.1 and CYP2C19 act 0.8.
`CC(C)Oc1ccc(CNC2CCOC(C)(C)C2)cc1` (stereo not given) gave CYP2C9 act 1.3, PostGolgi ctrl 42.1*, PostGolgi yeast 1.4, CYP2C19 inh -16.4, CYP2C9 inh -31.4 and CYP2C19 act 1.2.
`CC12CCC(C(=O)NCCCn3ccnc3)(OC1=O)C2(C)C` (stereo not given) gave CYP2C9 act 0.7, PostGolgi ctrl 17.2, PostGolgi yeast -0.6, CYP2C19 inh 75.8*, CYP2C9 inh 32.3 and CYP2C19 act 0.2.
CC1CCc2nn(CC(=O)Nc3ccc(F)cc3F)cc2C1 (stereo not given) was read as CYP2C9 act 0.6, PostGolgi ctrl 7.4, PostGolgi yeast 6.9, CYP2C19 inh 14.7, CYP2C9 inh 42.1 and CYP2C19 act 0.9.
Screening COC(=O)c1ccc(N2C(=O)CC(N3CCC(O)(c4ccc(Br)cc4)CC3)C2=O)cc1 (stereo not given) returned CYP2C9 act 0.9, PostGolgi ctrl 2.0, PostGolgi yeast -2.0, CYP2C19 inh 11.8, CYP2C9 inh 11.5 and CYP2C19 act 0.9.
For CCOC(=O)Cc1nnc(NC(=O)CSc2ccccc2)s1 the results were CYP2C9 act 0.8, PostGolgi ctrl 20.0, PostGolgi yeast 0.5, CYP2C19 inh -9.6, CYP2C9 inh 16.7 and CYP2C19 act 1.1.
`CCn1c2ccccc2c2cc(NC(=O)c3ccc(Br)o3)ccc21` gave CYP2C9 act 1, PostGolgi ctrl 27.6, PostGolgi yeast 0.0, CYP2C19 inh 76.9*, CYP2C9 inh 1.3 and CYP2C19 act 0.2.
For Cc1ccc(S(=O)(=O)C/N=C(/NC(=S)N(c2ccccc2)c2ccccc2)c2ccccc2)cc1 the results were CYP2C9 act 0.3, PostGolgi ctrl 28.4, PostGolgi yeast -0.6, CYP2C19 inh 28.4, CYP2C9 inh 69.2* and CYP2C19 act 0.7.
Screening Cc1cc(C)nc(SC(C)C(=O)Nc2ccc(S(N)(=O)=O)cc2)n1 (stereo not given) returned CYP2C9 act 0.8, PostGolgi ctrl -5.9, PostGolgi yeast 4.2, CYP2C19 inh -6.3, CYP2C9 inh 15.7 and CYP2C19 act 1.1.
For Cc1c(C#N)c(N)c(C(=O)c2ccccc2)n1Cc1ccccc1 the results were CYP2C9 act 0.2, PostGolgi ctrl 4.0, PostGolgi yeast -1.6, CYP2C19 inh 99.3*, CYP2C9 inh 75.8* and CYP2C19 act 0.
Screening CN(C)c1cccc(C(=O)NCC2CCCO2)c1 (stereo not given) returned CYP2C9 act 1, PostGolgi ctrl 19.0, PostGolgi yeast 3.2, CYP2C19 inh 34.6, CYP2C9 inh -1.4 and CYP2C19 act 0.7.
`CCCCNC(=O)c1ccc(CS(=O)(=O)c2ccc(OC)cc2)o1` gave CYP2C9 act 1, PostGolgi ctrl -3.9, PostGolgi yeast -11.6, CYP2C19 inh 10.7, CYP2C9 inh -1.0 and CYP2C19 act 0.9.
Screening Cc1ccc(S(=O)(=O)Nc2ccccc2F)cc1C(=O)NCCCN1CCCC1=O returned CYP2C9 act 1, PostGolgi ctrl -1.1, PostGolgi yeast 4.7, CYP2C19 inh -7.2, CYP2C9 inh 4.5 and CYP2C19 act 1.1.
CCN(CC)/C(=N/S(=O)(=O)c1ccc(C)cc1)c1ccccc1 was read as CYP2C9 act 0.8, PostGolgi ctrl 2.0, PostGolgi yeast 13.1, CYP2C19 inh 57.0*, CYP2C9 inh 18.9 and CYP2C19 act 0.4.
Screening c1ccc(Cn2nnc3c(Nc4ccc5c(c4)OCO5)nc(C4CC4)nc32)cc1 returned CYP2C9 act 0.6, PostGolgi ctrl 9.5, PostGolgi yeast 1.5, CYP2C19 inh 7.4, CYP2C9 inh 36.3 and CYP2C19 act 0.9.
CN(C)CCSc1nc(N)c2c3c(sc2n1)CN(C)CC3 was read as CYP2C9 act 0.9, PostGolgi ctrl 1.4, PostGolgi yeast 6.1, CYP2C19 inh 13.2, CYP2C9 inh 8.5 and CYP2C19 act 0.9.
N#CCCNc1ccc(OCCC#N)cc1 was read as CYP2C9 act 0.6, PostGolgi ctrl 8.1, PostGolgi yeast 17.0, CYP2C19 inh -6.6, CYP2C9 inh 38.7 and CYP2C19 act 1.1.
